Assay results reported in PubChem BioAssay (EPA / NIEHS).
Inconclusive results are not listed. Calls of active or inactive are those of the source. How the source made its calls, unless noted: active means hit-call score of the fitted dose curve at least 0.9, where 1 is the maximum; inactive means score below 0.9.

Assays:
[1] = target: Retinoic acid receptor alpha (Homo sapiens) (UniProt P10276); experiment: NVS_NR_hRARa_Agonist: NovaScreen (NVS) Nuclear Receptor Binding Assay for human Retinoic Acid Alpha Receptor Agonism (RAR) (AID 2283361; active means hit-call score of the fitted dose curve at least 0.9, where 1 is the maximum)
In short: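 TR-FRET signal, 2 h post-dosing; cell-free extracted protein; DMSO = baseline, positive fitting direction; 25 uM single-point duplicate, then concentration series for actives.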

[2] = target: human Caspase 5 (CASP5), CASP5 (gene 838) (UniProt P51878); experiment: NVS_ENZ_hCASP5: NovaScreen (NVS) Enzymatic Assay for human Caspase 5 (CASP5) (AID 2283137; active means hit-call score of the fitted dose curve at least 0.9, where 1 is the maximum)
In short: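 Caspase 5 enzyme activity, detected as fluorescence signal loss, is measured in a biochemical format using E. coli-expressed protein. Reading occurs 2 hours post-dosing. Screening runs at 25 uM, with confirmed actives titrated to 50 uM maximum.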

[3] = target: human Neurokinin, NK2 Receptor, TACR2 (gene 6865) (UniProt P21452); experiment: NVS_GPCR_hNK2: NovaScreen (NVS) G Protein-Coupled Receptor Assay for human Neurokinin, NK2 Receptor (AID 2283278; active means hit-call score of the fitted dose curve at least 0.9, where 1 is the maximum;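 further: actives reduce bound radioligand signal relative to DMSO baseline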)
In short: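 CHO-derived membrane protein, radioligand displacement, filter scintillation read at 4 h post-dose. Single-point 25 uM in duplicate, then concentration series for actives; DMSO as negative control.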

[4] = target: human Opioid Receptor Mu (Opiate Mu), OPRM1 (gene 4988) (UniProt P35372); experiment: NVS_GPCR_hOpiate_mu: NovaScreen (NVS) G Protein-Coupled Receptor Assay for human Opioid Receptor Mu (Opiate Mu) (AID 2283290; active means hit-call score of the fitted dose curve at least 0.9, where 1 is the maximum;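 further: hits lower bound tracer signal versus DMSO meaning displacement of the ligand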)
In short: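 Cell-free radioligand binding to membranes from CHO cells expressing the receptor; bound tracer measured by filter-based scintillation counting 2.5 hours after dosing. Loss of signal versus DMSO baseline reflects displacement; primary screen at 25 uM in duplicate, actives followed up in concentration series.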

[5] = TAMU_HCS_1.5hr_SingleDonor1434_Cytotoxicity: Cytotoxicity Assessment using High-content Screening (HCS) Fluorescent Imaging for the Texas A&M University (TAMU) 1.5-hr Human Induced Pluripotent Stem Cell (iPSC)-derived Cardiotoxicity Assay (AID 2284234; active means hit-call score of the fitted dose curve at least 0.9, where 1 is the maximum)
In short: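 Nuclear counts from Hoechst 33342 imaging define cytotoxicity here, with EC10 (10% cell-count loss relative to DMSO) as point of departure. iPSC cardiomyocytes received 0.2-100 uM test chemical in 0.5% DMSO for 1.5 h at 37 C.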

[6] = read-out: Monokine induced gamma interferon (MIG), CXCL9 (gene 4283); experiment: BSK_KF3CT_MIG: BioMAP Diversity Plus: KF3CT Assay for Monokine induced gamma interferon (MIG) Biomarker Activity (AID 2284248); details: primary human keratinocytes with fibroblasts
In short: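 MIG in dosed human skin co-cultures was measured by ELISA at 24 h, relative to DMSO.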

[7] = read-out: Collagen I, COL1A1 (gene 1277); experiment: BSK_hDFCGF_CollagenI: BioMAP Diversity Plus: hDFCGF Assay for Collagen I Biomarker Activity (AID 2284250); details: primary human foreskin fibroblasts
In short: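 Readout: Collagen I by ELISA after 24 h compound treatment of primary human foreskin fibroblasts. Endpoint analysed for increases relative to DMSO; total protein by SRB in parallel wells flagged cytotoxicity.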

[8] = read-out: Interferon-inducible T-cell alpha chemoattractant (ITAC), CXCL11 (gene 6373); experiment: BSK_hDFCGF_ITAC: BioMAP Diversity Plus: hDFCGF Assay for Interferon-inducible T-cell alpha chemoattractant (ITAC) Biomarker Activity (AID 2284251); details: primary human foreskin fibroblasts
In short: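 Measured by ELISA, the chemokine level serves as the endpoint in human skin fibroblast primary cultures 24 h after compound addition. Increases relative to DMSO-treated wells define activity.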

[9] = read-out: Plasminogen activator inhibitor-1 (PAI1), SERPINE1 (gene 5054); experiment: BSK_KF3CT_PAI1: BioMAP Diversity Plus: KF3CT Assay for Plasminogen activator inhibitor-1 (PAI1) Biomarker Activity (AID 2284252); details: primary human keratinocytes with fibroblasts
In short: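 In this co-culture of primary human keratinocytes and foreskin fibroblasts, PAI-1 was measured by ELISA at 24 h and fitted upward from DMSO.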

[10] = read-out: Interleukin-8 (IL8), CXCL8 (gene 3576); experiment: BSK_KF3CT_IL8: BioMAP Diversity Plus: KF3CT Assay for Interleukin-8 (IL8) Biomarker Activity (AID 2284254); details: primary human keratinocytes with fibroblasts
In short: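 Using parallel SRB-stained cultures to flag overt toxicity, the study quantified IL-8 by ELISA in human keratinocyte–foreskin fibroblast co-cultures 24 h after dosing, with DMSO as negative control and baseline.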

[11] = read-out: Intercellular Adhesion Molecule 1 (ICAM1), ICAM1 (gene 3383); experiment: BSK_BE3C_ICAM1: BioMAP Diversity Plus: BE3C Assay for Intercellular Adhesion Molecule 1 (ICAM1) Biomarker Activity (AID 2284278); details: primary human bronchial epithelial cells;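 further: cell-surface ICAM-1 protein level quantified by ELISA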
In short: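 hu bronchial epithelial primary cells, 24 h cpd exposure, ICAM-1 ELISA; gain-of-signal fit vs DMSO baseline.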

[12] = target: Nuclear receptor subfamily 1 group I member 2 (Homo sapiens) (UniProt O75469); experiment: NVS_NR_hPXR: NovaScreen (NVS) Nuclear Receptor Binding Assay for human Pregnane X Receptor (PXR) (AID 2283365; active means hit-call score of the fitted dose curve at least 0.9, where 1 is the maximum;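 further: a drop in FRET signal versus DMSO baseline means the compound binds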)
Chain of Nuclear receptor subfamily 1 group I member 2 (Homo sapiens) (O75469 whole entry, looked up): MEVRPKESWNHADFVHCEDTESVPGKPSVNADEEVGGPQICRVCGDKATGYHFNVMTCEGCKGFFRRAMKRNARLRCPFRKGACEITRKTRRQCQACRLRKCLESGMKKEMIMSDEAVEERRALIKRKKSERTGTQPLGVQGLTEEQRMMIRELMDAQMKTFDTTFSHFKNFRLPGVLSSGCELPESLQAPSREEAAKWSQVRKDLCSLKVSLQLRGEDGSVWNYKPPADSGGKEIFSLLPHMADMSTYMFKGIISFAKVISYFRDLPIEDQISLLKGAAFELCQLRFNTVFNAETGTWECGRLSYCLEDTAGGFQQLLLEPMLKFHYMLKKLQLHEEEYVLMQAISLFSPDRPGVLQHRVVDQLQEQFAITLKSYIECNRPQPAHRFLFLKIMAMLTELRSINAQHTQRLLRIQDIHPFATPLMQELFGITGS
In short: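 Read-out: TR-FRET, human PXR, 2 h post-dosing, cell-free. Loss of signal vs DMSO taken as binding activity; 25 uM primary, concentration series secondary.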

[13] = target: human Phosphodiesterase 10 (PDE10), PDE10A (gene 10846) (UniProt Q9Y233); experiment: NVS_ENZ_hPDE10: NovaScreen (NVS) Enzymatic Assay for human Phosphodiesterase 10 (PDE10) (AID 2283195; active means hit-call score of the fitted dose curve at least 0.9, where 1 is the maximum)
Chain of human Phosphodiesterase 10 (PDE10), PDE10A (gene 10846) (Q9Y233 whole entry, looked up): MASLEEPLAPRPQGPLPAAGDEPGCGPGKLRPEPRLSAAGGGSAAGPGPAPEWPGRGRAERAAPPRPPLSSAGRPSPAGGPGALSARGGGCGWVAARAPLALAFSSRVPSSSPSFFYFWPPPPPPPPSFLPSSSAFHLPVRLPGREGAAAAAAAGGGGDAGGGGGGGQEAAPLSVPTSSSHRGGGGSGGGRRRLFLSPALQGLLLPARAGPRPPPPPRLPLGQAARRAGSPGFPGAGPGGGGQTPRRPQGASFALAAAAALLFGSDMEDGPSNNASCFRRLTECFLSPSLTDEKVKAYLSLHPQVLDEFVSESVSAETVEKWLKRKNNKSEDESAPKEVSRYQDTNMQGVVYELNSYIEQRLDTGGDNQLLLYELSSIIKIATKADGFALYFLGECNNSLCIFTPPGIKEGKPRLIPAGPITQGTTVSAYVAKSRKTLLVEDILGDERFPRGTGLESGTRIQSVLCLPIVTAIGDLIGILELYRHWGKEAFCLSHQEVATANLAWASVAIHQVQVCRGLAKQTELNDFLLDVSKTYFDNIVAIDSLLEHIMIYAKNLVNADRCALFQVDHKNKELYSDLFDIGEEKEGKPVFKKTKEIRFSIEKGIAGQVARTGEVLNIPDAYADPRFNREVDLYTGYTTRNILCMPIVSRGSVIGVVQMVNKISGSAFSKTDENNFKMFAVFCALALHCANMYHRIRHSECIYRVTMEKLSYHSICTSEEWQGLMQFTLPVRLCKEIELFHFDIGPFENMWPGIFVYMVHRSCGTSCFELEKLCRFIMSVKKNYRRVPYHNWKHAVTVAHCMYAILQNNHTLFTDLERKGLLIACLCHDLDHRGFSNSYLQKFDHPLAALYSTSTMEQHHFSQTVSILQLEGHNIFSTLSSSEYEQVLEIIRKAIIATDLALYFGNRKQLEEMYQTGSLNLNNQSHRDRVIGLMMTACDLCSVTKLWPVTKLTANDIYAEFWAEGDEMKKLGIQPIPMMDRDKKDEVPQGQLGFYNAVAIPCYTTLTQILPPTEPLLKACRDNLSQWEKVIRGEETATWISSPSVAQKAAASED
In short: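 Biochemical single-readout PDE10A assay, cell-free, extracted protein. Compounds first screened at 25 uM in duplicate, hits then titrated to 50 uM max. Activity measured after 1 h; loss-of-signal fitted against DMSO negative control.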

[14] = target: sheep Cyclooxygenase-1 (Cox1), PTGS1 (gene 443551) (UniProt P05979); experiment: NVS_ENZ_oCOX1: NovaScreen (NVS) Enzymatic Assay for sheep Cyclooxygenase-1 (Cox1) (AID 2283239; active means hit-call score of the fitted dose curve at least 0.9, where 1 is the maximum;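 further: actives reduce cyclooxygenase activity so potencies are for inhibitors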)
Chain of sheep Cyclooxygenase-1 (Cox1), PTGS1 (gene 443551) (P05979 whole entry, looked up): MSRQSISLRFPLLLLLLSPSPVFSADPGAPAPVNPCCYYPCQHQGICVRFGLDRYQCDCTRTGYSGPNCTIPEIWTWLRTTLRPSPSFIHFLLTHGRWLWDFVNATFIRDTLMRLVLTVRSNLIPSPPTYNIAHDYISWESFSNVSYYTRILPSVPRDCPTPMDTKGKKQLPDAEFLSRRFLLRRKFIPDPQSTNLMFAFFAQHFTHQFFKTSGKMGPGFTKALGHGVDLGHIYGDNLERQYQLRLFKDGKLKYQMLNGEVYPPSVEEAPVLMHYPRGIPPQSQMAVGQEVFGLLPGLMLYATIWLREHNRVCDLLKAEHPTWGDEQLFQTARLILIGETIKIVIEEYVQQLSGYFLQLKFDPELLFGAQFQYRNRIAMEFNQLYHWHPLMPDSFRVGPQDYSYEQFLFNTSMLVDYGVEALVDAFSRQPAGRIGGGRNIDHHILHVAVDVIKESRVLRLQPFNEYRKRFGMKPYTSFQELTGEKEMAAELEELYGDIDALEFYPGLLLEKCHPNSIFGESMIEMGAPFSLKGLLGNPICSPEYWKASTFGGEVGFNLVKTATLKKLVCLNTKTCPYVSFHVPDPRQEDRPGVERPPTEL
In short: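 Tested in duplicate at 25 uM, then in concentration series if active, against seminal vesicle extract from sheep. Enzyme activity was measured colorimetrically at 0.66 hour and normalised to DMSO.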

[15] = target: Peroxisome proliferator-activated receptor gamma (Homo sapiens) (UniProt P37231); experiment: NVS_NR_hPPARg: NovaScreen (NVS) Nuclear Receptor Binding Assay for human Peroxisome Proliferator-activated Receptor gamma (PPARg) (AID 2283370; active means hit-call score of the fitted dose curve at least 0.9, where 1 is the maximum)
Chain of Peroxisome proliferator-activated receptor gamma (Homo sapiens) (P37231 whole entry, looked up): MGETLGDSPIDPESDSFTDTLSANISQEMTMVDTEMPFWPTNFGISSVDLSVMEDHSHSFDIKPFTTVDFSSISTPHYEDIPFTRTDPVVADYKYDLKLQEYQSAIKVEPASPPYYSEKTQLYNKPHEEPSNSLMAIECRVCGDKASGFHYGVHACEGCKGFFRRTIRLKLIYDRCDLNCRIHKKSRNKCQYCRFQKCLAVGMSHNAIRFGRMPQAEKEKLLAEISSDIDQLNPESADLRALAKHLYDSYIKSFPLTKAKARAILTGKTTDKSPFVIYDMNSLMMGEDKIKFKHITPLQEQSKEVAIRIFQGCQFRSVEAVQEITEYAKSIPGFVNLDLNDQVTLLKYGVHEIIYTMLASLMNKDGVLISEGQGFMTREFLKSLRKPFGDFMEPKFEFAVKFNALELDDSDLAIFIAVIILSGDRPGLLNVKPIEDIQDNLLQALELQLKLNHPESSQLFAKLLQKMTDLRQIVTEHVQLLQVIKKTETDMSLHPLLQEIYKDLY
In short: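 Extracted receptor protein, cell-free; compound incubated 2 h then fluorescence polarization read. Baseline: DMSO. Actives from 25 uM duplicate screen re-run across concentrations.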

[16] = target: rat Acetylcholinesterase (AChE), Ache (gene 83817) (UniProt P37136); experiment: NVS_ENZ_rAChE: NovaScreen (NVS) Enzymatic Assay for rat Acetylcholinesterase (AChE) (AID 2283233; active means hit-call score of the fitted dose curve at least 0.9, where 1 is the maximum)
In short: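 Compounds first screened at 25 uM in duplicate, then those passing threshold tested in concentration series up to 50 uM, against AChE from rat brain membranes. Enzyme activity read by absorbance at 0.33 h; inhibition scored versus DMSO.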

[17] = target: rat Neurotensin Receptor (NTS), Ntsr1 (gene 366274) (UniProt P20789); experiment: NVS_GPCR_rNTS: NovaScreen (NVS) G Protein-Coupled Receptor Assay for rat Neurotensin Receptor (NTS) (AID 2283308; active means hit-call score of the fitted dose curve at least 0.9, where 1 is the maximum)
Chain of rat Neurotensin Receptor (NTS), Ntsr1 (gene 366274) (P20789 whole entry, looked up): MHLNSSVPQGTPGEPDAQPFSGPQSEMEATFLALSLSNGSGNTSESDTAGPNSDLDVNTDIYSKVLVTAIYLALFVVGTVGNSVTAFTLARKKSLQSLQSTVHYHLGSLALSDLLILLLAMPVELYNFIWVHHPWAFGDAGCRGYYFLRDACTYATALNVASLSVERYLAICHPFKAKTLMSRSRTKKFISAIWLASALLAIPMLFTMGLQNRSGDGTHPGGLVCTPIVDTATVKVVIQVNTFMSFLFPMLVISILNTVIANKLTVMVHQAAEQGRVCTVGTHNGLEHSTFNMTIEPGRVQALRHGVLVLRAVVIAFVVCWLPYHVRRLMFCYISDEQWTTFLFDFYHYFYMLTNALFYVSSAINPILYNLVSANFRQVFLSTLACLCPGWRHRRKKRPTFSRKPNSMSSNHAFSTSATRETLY
In short: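 Single-point duplicates at 25 uM, then concentration series to 50 uM max for hits, measured radioligand displacement on rat forebrain membrane preparations. Bound label counted by filtration scintillation at 1 h; signal loss relative to DMSO fitted.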

[18] = target: human MET Proto-Oncogene, Receptor Tyrosine Kinase (MET), MET (gene 4233) (UniProt P08581); experiment: NVS_ENZ_hMet: NovaScreen (NVS) Enzymatic Assay for human MET Proto-Oncogene, Receptor Tyrosine Kinase (MET) (AID 2283180; active means hit-call score of the fitted dose curve at least 0.9, where 1 is the maximum)
Chain of human MET Proto-Oncogene, Receptor Tyrosine Kinase (MET), MET (gene 4233) (P08581 whole entry, looked up): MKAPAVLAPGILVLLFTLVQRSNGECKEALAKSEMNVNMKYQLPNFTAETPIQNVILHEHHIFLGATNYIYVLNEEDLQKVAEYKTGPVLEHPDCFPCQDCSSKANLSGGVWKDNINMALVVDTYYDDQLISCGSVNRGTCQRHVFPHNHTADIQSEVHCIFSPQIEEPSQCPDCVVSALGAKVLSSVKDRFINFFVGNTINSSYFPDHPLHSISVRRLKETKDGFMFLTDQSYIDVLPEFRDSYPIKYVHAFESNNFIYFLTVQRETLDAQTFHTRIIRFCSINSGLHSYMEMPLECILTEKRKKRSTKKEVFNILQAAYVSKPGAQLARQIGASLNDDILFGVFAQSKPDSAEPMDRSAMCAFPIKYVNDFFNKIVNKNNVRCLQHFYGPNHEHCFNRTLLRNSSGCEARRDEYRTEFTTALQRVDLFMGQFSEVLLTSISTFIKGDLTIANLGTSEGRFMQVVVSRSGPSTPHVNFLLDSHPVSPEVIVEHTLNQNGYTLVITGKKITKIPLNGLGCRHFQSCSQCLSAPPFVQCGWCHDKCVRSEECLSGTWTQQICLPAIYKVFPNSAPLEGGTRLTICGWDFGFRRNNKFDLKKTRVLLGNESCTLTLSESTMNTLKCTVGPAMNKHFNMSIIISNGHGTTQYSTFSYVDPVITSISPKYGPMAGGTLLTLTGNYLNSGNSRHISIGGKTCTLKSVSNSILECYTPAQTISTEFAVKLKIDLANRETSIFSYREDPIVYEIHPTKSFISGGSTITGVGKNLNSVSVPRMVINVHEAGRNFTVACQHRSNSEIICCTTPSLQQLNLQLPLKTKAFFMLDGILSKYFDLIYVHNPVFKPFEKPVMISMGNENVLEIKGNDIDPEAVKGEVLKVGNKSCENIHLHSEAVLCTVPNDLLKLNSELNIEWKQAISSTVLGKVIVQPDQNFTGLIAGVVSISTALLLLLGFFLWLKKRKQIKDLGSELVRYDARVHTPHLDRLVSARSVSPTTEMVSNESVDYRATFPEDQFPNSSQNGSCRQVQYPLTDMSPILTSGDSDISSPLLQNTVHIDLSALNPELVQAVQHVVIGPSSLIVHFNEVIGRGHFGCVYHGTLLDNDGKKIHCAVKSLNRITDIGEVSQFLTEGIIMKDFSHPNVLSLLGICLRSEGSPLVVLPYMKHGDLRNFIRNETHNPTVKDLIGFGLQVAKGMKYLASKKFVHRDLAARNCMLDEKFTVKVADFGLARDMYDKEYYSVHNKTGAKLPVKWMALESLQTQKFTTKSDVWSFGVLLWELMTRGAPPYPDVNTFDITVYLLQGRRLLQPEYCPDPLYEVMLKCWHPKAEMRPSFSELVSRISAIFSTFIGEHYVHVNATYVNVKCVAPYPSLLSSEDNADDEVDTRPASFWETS
In short: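 Hits from a 25 uM duplicate screen were retested in concentration series up to 50 uM. Enzyme activity was measured by fluorescence after electrophoretic separation of product from substrate, 1 h after compound addition, relative to DMSO.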

[19] = target: human Raf-1 Proto-Oncogene, serine/threonine Kinase (RAF1), RAF1 (gene 5894) (UniProt P04049); experiment: NVS_ENZ_hRAF1: NovaScreen (NVS) Enzymatic Assay for human Raf-1 Proto-Oncogene, serine/threonine Kinase (RAF1) (AID 2283216; active means hit-call score of the fitted dose curve at least 0.9, where 1 is the maximum)
Chain of human Raf-1 Proto-Oncogene, serine/threonine Kinase (RAF1), RAF1 (gene 5894) (P04049 whole entry, looked up): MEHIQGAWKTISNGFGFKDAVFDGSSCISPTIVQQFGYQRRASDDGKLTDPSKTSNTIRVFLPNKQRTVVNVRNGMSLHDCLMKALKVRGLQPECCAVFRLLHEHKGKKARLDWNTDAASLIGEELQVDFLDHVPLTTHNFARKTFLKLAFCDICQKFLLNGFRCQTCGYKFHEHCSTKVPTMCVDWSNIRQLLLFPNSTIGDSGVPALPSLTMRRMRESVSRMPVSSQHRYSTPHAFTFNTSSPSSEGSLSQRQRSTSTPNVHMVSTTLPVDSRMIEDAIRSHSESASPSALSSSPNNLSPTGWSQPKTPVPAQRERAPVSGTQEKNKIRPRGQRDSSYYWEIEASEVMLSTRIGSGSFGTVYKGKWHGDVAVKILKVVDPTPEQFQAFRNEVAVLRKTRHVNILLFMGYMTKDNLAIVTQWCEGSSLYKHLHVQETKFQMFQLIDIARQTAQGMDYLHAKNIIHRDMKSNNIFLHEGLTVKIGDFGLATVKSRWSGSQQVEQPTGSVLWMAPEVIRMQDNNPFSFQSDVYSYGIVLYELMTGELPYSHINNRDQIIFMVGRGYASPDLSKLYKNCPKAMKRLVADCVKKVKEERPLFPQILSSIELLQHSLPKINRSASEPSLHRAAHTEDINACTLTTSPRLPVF
In short: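 Single-point screening at 25 uM (duplicate), followed by singleton concentration-response to 50 uM maximum for chemicals exceeding threshold. Enzyme activity from fluorescent substrate-product mobility-shift separation after 1 h, relative to DMSO.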

[20] = target: Voltage-dependent N-type calcium channel subunit alpha-1B (Rattus norvegicus) (UniProt Q02294); experiment: NVS_IC_rCaChN: NovaScreen (NVS) Ion Channel Assay for rat Calcium Channel, Type N (CaChN) (AID 2283317; active means hit-call score of the fitted dose curve at least 0.9, where 1 is the maximum)

In the case of `O=C=Nc1ccccc1`, the AC50 [1] is reported as 9.8 µM (active).

With `O=C1C=CC(=O)C=C1` the AC50 [2] was 28.9 µM (active), the AC50 [3] was 0.927 µM (active) and the AC50 [4] was 9.86 µM (active). The outcome [5] was “inactive”.

In the case of `O=[N+]([O-])O`, the outcome [6] is reported as “inactive”, the outcome [7] is reported as “inactive” and the outcome [8] is reported as “inactive”. The outcome [9] was “inactive”, the outcome [10] was “inactive” and the outcome [11] was “inactive”.

In the case of `CCOC(=O)COc1ccc(Cl)cc1Cl`, the outcome [12] is reported as “inactive”.

For `S=c1[nH]c2ccccc2[nH]1`, the outcome [13] was “inactive” and the AC50 [14] was 0.984 µM (active).

With `O=C(NC(=O)c1c(F)cccc1F)Nc1ccc(Oc2ccc(C(F)(F)F)cc2Cl)cc1F` the outcome [12] was “inactive”.

For `CC(=O)C=Cc1ccccc1`, the outcome [15] was “inactive”.

With `O=C(O)CCl` the outcome [15] was “inactive”.

With `COCC(=O)N(c1c(C)cccc1C)N1CCOC1=O` the outcome [13] was “inactive”.

With `c1ccc(Nc2ccc3ccccc3c2)cc1` the outcome [14] was “inactive”.

With `CN(C)c1ccc(C(=C2C=CC(=[N+](C)C)C=C2)c2ccc(N(C)C)cc2)cc1` the AC50 [16] was 17.1 µM (active) and the AC50 [17] was 6.82 µM (active).

In the case of `c1ccc2[nH]c(-c3cscn3)nc2c1`, the outcome [17] is reported as “inactive”.

In the case of `O=C(Nc1ccc(Cl)cc1)Nc1ccc(Cl)c(Cl)c1`, the outcome [16] is reported as “inactive”.

With `O=C(c1ccccc1)c1ccccc1` the outcome [18] was “inactive”.

For `O=C(c1ccc(O)cc1O)c1ccc(O)cc1O`, the outcome [19] was “inactive”.

For `O=C(O)Cn1c(=O)n(Cc2ccc(Br)cc2F)c(=O)c2ccc(Cl)cc21`, the outcome [20] was “inactive”.

With `CCCCCCCCCCCCc1ccccc1S(=O)(=O)O` the AC50 [18] was 26.2 µM (active) and the AC50 [19] was 26 µM (active).

In the case of `COCC(C)OCC(C)OCC(C)O` (centres undefined), the outcome [20] is reported as “inactive”.
